PubChem BioAssay AID1345085 (National Center for Advancing Translational Sciences (NCATS), 2018)
Results filed as inconclusive are left out. Activity calls are given as the source filed them. The call rests on the fitted dose curve; in most records, active means well fitted cell-killing curve with a large enough effect; inconclusive means small, poorly fitted or top-dose-only effect, or effect the other way; inactive means no such curve, though single readings can be large or run the other way.

System: Jar
Assay: Confirmatory qHTS for gynecologic anti-cancer compounds from libraries of approved drugs and bioactive compounds; further: nearly all actives have a fitted effect of over 55% in size
Conditions: gynecologic cancer cell panel viability, ATPlite luminescence, 48 h; series mostly up to 57.6 µM
Method in brief: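 Seeding 1,000 cells per well preceded overnight (16 h) attachment, after which 48 h drug treatment across 57.5 uM–0.977 nM (11 points) was applied. Remaining cellular ATP, detected by ATPlite luminescence, defined IC50.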
Potency means the concentration at half of the fitted maximal effect.

With `Cc1cc(SCc2sc(-c3ccc(C(F)(F)F)cc3)nc2C)ccc1OCC(=O)O` as the molecule, how does the Potency read?
Its Potency is “inactive”.

`Cc1csc(NC(=O)c2sc3nc4c(c(C(F)(F)F)c3c2N)CCC4)n1` was tested. Which Potency did it give?
The Potency was 3.43 µM (active).

How did the Potency turn out when `Cc1nc(NC(=O)N2CCCC2C(N)=O)sc1-c1csc(C(C)(C)C)n1` (stereo not drawn) was run?
The Potency was 21.7 µM (active).

For `Cn1c(=O)c(F)c(Nc2ccc(I)cc2F)c2c(=O)n(CC(O)CO)cnc21` (stereo not drawn), which Potency is on record?
Its Potency is “inactive”.

How did the Potency turn out when `Nc1ccccc1NC(=O)c1ccc(CNc2nccc(-c3cccnc3)n2)cc1` was run?
Its Potency is 1.93 µM (active).

Which Potency does the source give for `CCN1C[C@H](C)n2c(c(O)c3c(=O)n(Cc4ccc(F)c(Cl)c4)nc(C(=O)NC)c32)C1=O` here?
The Potency was “inactive”.

Which Potency does the source give for `COc1cccc2c1C(=O)c1c(O)c3c(c(O)c1C2=O)C[C@@](O)(C(=O)CO)C[C@@H]3O[C@H]1C[C@H](N)[C@H](O[C@@H]2CCCCO2)[C@H](C)O1` here?
Its Potency is 13.7 µM (active).

How did the Potency turn out when `CCN(CC)CCNC(=O)c1c(C)[nH]c(/C=C2\C(=O)Nc3ccc(F)cc32)c1C` was run?
Its Potency is 25.1 µM (active).

How did the Potency turn out when `COC(C(=O)N1Cc2[nH]nc(NC(=O)c3ccc(N4CCN(C)CC4)cc3)c2C1)c1ccccc1` (stereo not drawn) was run?
The Potency was “inactive”.

`Nc1ccc(C(=O)Nc2cccc(-c3nc(N4CCOCC4)c4oc5ncccc5c4n3)c2)cn1` was tested. Which Potency did it give?
Its Potency is 5.44 µM (active).

For `CC(C)[C@@H](CS(=O)(=O)C(C)C)N1C(=O)[C@@](C)(CC(=O)O)C[C@H](c2cccc(Cl)c2)[C@H]1c1ccc(Cl)cc1`, which Potency is on record?
Its Potency is 2.73 µM (active).

For `CO[C@@]12[C@H](COC(N)=O)C3=C(C(=O)C(C)=C(N)C3=O)N1C[C@@H]1N[C@@H]12`, which Potency is on record?
Its Potency is “inactive”.

`Cc1[nH]c2ccccc2c1CCNCc1ccc(/C=C/C(=O)NO)cc1` was tested. Which Potency did it give?
Its Potency is 0.193 µM (active).

For `CC[C@]1(O)C[C@H]2CN(CCc3c([nH]c4ccccc34)[C@@](C(=O)OC)(c3cc4c(cc3OC)N(C=O)[C@H]3[C@@](O)(C(=O)OC)[C@H](OC(C)=O)[C@]5(CC)C=CCN6CC[C@]43[C@@H]65)C2)C1`, which Potency is on record?
Its Potency is 0.273 µM (active).

Which Potency does the source give for `Cc1ccc(C(=O)N(CCCN)C(c2nc3cc(Cl)ccc3c(=O)n2Cc2ccccc2)C(C)C)cc1` (stereo not drawn) here?
The Potency was 0.0153 µM (active).

For `COc1cc2nccc(Oc3ccc(NC(=O)C4(C(=O)Nc5ccc(F)cc5)CC4)cc3)c2cc1OC`, which Potency is on record?
The Potency was 27.3 µM (active).

For `CN1C(=O)C(Cc2c[nH]c3ccccc23)NC1=S` (stereo not drawn), which Potency is on record?
Its Potency is “inactive”.

For `C[C@@]1(C(=O)Nc2ccc(F)nc2)CCCN1c1nc(Nc2cc(C3CC3)[nH]n2)c2cccn2n1`, which Potency is on record?
Its Potency is 8.63 µM (active).

For `COCCOc1ccc2c(c1)ncn2-c1ccc2cccc(N3CCC(N)CC3)c2n1`, which Potency is on record?
Its Potency is “inactive”.

With `CCCC(=O)O[C@]1(C(=O)CCl)[C@@H](C)C[C@H]2[C@@H]3CCC4=CC(=O)C=C[C@]4(C)[C@@]3(F)C(=O)C[C@@]21C` as the molecule, how does the Potency read?
Its Potency is 43.2 µM (active).

Which Potency does the source give for `CCS(=O)(=O)N1CCN(c2ccc(Nc3ncc(C(N)=O)c(NC4CC4)n3)cc2)CC1` here?
Its Potency is 12.2 µM (active).

How did the Potency turn out when `Cn1cnc2c(F)c(Nc3ccc(Br)cc3Cl)c(C(=O)NOCCO)cc21` was run?
The Potency was “inactive”.

For `O=C(c1ccc(F)c(F)c1Nc1ccc(I)cc1F)N1CC(O)([C@@H]2CCCCN2)C1`, which Potency is on record?
Its Potency is 21.7 µM (active).

`Cc1nc(Nc2n[nH]c3c2CN(C(=O)NC(CN(C)C)c2ccccc2)C3(C)C)c2sccc2n1` (stereo not drawn) was tested. Which Potency did it give?
The Potency was “inactive”.

With `COc1cc(N2CCC(N3CCN(C)CC3)CC2)ccc1Nc1ncnc(Nc2ccccc2S(=O)(=O)C(C)C)n1` as the molecule, how does the Potency read?
The Potency was “inactive”.

For `COc1ccc(CCC(=O)c2c(O)cc(O[C@@H]3O[C@H](CO)[C@@H](O)[C@H](O)[C@H]3O[C@@H]3O[C@@H](C)[C@H](O)[C@@H](O)[C@H]3O)cc2O)cc1O`, which Potency is on record?
Its Potency is “inactive”.

With `CN[C@@H](C)C(=O)N[C@H]1CN(C(=O)CC(C)C)CC[C@H]2CC[C@@H](C(=O)NC(c3ccccc3)c3ccccc3)N2C1=O` as the molecule, how does the Potency read?
Its Potency is “inactive”.

For `COc1cccc2c1C(=O)c1c(O)c3c(c(O)c1C2=O)C[C@@](O)(C(=O)CO)C[C@@H]3O[C@H]1C[C@H](N)[C@H](O)[C@H](C)O1`, which Potency is on record?
The Potency was 1.72 µM (active).

How did the Potency turn out when `Cc1nc(N)nc(N)c1-c1ccc(Cl)c(Cl)c1` was run?
Its Potency is 4.85 µM (active).

With `NC(=O)c1cnc(-c2ccc(C3(N)CCC3)cc2)c(-c2ccccc2)c1` as the molecule, how does the Potency read?
Its Potency is 27.3 µM (active).

`Cc1nc(Nc2ncc(C(=O)Nc3c(C)cccc3Cl)s2)cc(N2CCN(CCO)CC2)n1` was tested. Which Potency did it give?
The Potency was 21.7 µM (active).

Which Potency does the source give for `CCCCc1nc2cc(/C=C/C(=O)NO)ccc2n1CCN(CC)CC` here?
Its Potency is 1.22 µM (active).

For `CC(C)n1nc(-c2cc3cc(O)ccc3[nH]2)c2c(N)ncnc21`, which Potency is on record?
Its Potency is 5.44 µM (active).
